According to PubChem BioAssay (NCATS):
Inconclusive results are not listed. Calls of active or inactive are those of the source. Calls follow the shape of the dose curve; as a rule, active = well fitted cell-killing curve with a large enough effect; inconclusive = small, poorly fitted or top-dose-only effect, or effect the other way; inactive = flat fitted curve, though single readings scatter.

How the values were obtained:
Assay in all cases: Primary qHTS to identify gynecologic anti-cancer compounds using libraries of approved drugs and bioactive compounds (AID 1345084); also: nearly all actives have a fitted effect of over 55% in size
C33A = conditions: Gynecologic cancer cell panel viability, ATPlite luminescence, 48 h; series mostly up to 57.5 µM
Outline: (§1)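 In this quantitative HTS, cell killing is estimated from loss of ATP-dependent luciferase light. Cells see five compound concentrations over a 48 h exposure.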

CASKI = conditions: Gynecologic cancer cell panel viability, ATPlite luminescence, 48 h; series mostly up to 57.5 µM
Outline: as §1

Es-2 = conditions: Gynecologic cancer cell panel viability, ATPlite luminescence, 48 h; series mostly up to 57.5 µM
Outline: as §1

HeLa = conditions: Gynecologic cancer cell panel viability, ATPlite luminescence, 48 h; series mostly up to 57.5 µM
Outline: as §1

Hek293T = conditions: Gynecologic cancer cell panel viability, ATPlite luminescence, 48 h, control line for the selectivity index; series mostly up to 57.5 µM
Outline: as §1

JEG-3 = conditions: Gynecologic cancer cell panel viability, ATPlite luminescence, 48 h; series mostly up to 57.5 µM
Outline: as §1

OV90 = conditions: Gynecologic cancer cell panel viability, ATPlite luminescence, 48 h; series mostly up to 57.5 µM
Outline: as §1

PA-1 = conditions: Gynecologic cancer cell panel viability, ATPlite luminescence, 48 h; series mostly up to 57.5 µM
Outline: as §1

SKOV3 = conditions: Gynecologic cancer cell panel viability, ATPlite luminescence, 48 h; series mostly up to 57.5 µM
Outline: as §1

Tov-21-G = conditions: Gynecologic cancer cell panel viability, ATPlite luminescence, 48 h; series mostly up to 57.5 µM
Outline: as §1

Tov112D = conditions: Gynecologic cancer cell panel viability, ATPlite luminescence, 48 h; series mostly up to 57.5 µM
Outline: as §1
% is scaled to controls: 0 for no effect and ±100 for the full control effect; potency is read from the fitted curve at half-maximal effect.

C=CC(=O)N1CCN(C(=O)CNc2cc(-c3ccccc3Cl)c(Cl)cc2OC)CC1
inactive: Potency (C33A) | Potency (CASKI) | Potency (Es-2) | Potency (HeLa) | Potency (Hek293T) | Potency (JEG-3) | Potency (OV90) | Potency (PA-1) | Potency (SKOV3) | Potency (Tov-21-G) | Potency (Tov112D)

COc1ccc(OC)c(-c2ccc(NC(=O)c3ccncc3F)cc2)c1
inactive: Potency (C33A) | Potency (CASKI) | Potency (Es-2) | Potency (HeLa) | Potency (Hek293T) | Potency (JEG-3) | Potency (OV90) | Potency (PA-1) | Potency (SKOV3) | Potency (Tov-21-G) | Potency (Tov112D)

O=C(NCc1ccccc1)c1ccc2c(=O)n(-c3cccc(C(F)(F)F)c3)c(=S)[nH]c2c1
inactive: Potency (C33A) | Potency (CASKI) | Potency (Es-2) | Potency (HeLa) | Potency (Hek293T) | Potency (JEG-3) | Potency (OV90) | Potency (PA-1) | Potency (SKOV3) | Potency (Tov-21-G) | Potency (Tov112D)

CC(=O)N[C@H]1[C@H](O[C@H]2CC[C@@]3(C)C(CC[C@]4(C)C3CC=C3C5CC(C)(C)CC[C@]5(C(=O)O)C(O)C[C@]34C)C2(C)C)O[C@H](CO[C@@H]2O[C@H](C)[C@H](O)[C@H](O)[C@H]2O[C@@H]2OC[C@@H](O)[C@H](O)[C@H]2O)[C@@H](O)[C@@H]1O (stereo partly specified)
inactive: activity change, negative = cytotoxicity (C33A) 3.31% [at 11.6 µM] | activity change, negative = cytotoxicity (CASKI) 25.2% [at 11.6 µM] | activity change, negative = cytotoxicity (Es-2) 3.97% [at 11.6 µM] | activity change, negative = cytotoxicity (HeLa) 4.55% [at 11.6 µM] | activity change, negative = cytotoxicity (Hek293T) -2.18% [at 11.6 µM] | activity change, negative = cytotoxicity (JEG-3) -18.9% [at 11.6 µM] | activity change, negative = cytotoxicity (OV90) 7.05% [at 11.6 µM] | activity change, negative = cytotoxicity (PA-1) 4.44% [at 11.6 µM] | activity change, negative = cytotoxicity (SKOV3) -11.9% [at 11.6 µM] | activity change, negative = cytotoxicity (Tov-21-G) -0.865% [at 11.6 µM] | activity change, negative = cytotoxicity (Tov112D) -1.59% [at 11.6 µM]

CC(=O)O[C@H]1CC[C@]2(C)[C@H]3CC[C@]4(C)Oc5oc(C)cc(=O)c5C[C@H]4[C@]3(C)CC[C@H]2C1(C)C
inactive: Potency (C33A) | Potency (CASKI) | Potency (Es-2) | Potency (HeLa) | Potency (Hek293T) | Potency (JEG-3) | Potency (OV90) | Potency (PA-1) | Potency (SKOV3) | Potency (Tov-21-G) | Potency (Tov112D)

COc1ccc([C@H](Cc2ccncc2)c2ccccc2)cc1OC1CCCC1
inactive: Potency (C33A) | Potency (CASKI) | Potency (Es-2) | Potency (HeLa) | Potency (Hek293T) | Potency (JEG-3) | Potency (OV90) | Potency (PA-1) | Potency (SKOV3) | Potency (Tov-21-G) | Potency (Tov112D)

CC(C)C[C@@H](C(=O)N[C@@H](Cc1ccc(OCc2ccccc2)cc1)C(=O)NC(C)(C)C)N(C)Cc1ccc(C(C)(C)C)cc1
inactive: Potency (C33A) | Potency (CASKI) | Potency (Es-2) | Potency (HeLa) | Potency (Hek293T) | Potency (JEG-3) | Potency (OV90) | Potency (PA-1) | Potency (Tov-21-G) | Potency (Tov112D)

COC(CCc1ccc(O)cc1)CC(=O)CCc1ccc(O)cc1 (stereo unspecified)
inactive: Potency (C33A) | Potency (CASKI) | Potency (Es-2) | Potency (HeLa) | Potency (Hek293T) | Potency (OV90) | Potency (PA-1) | Potency (SKOV3) | Potency (Tov-21-G) | Potency (Tov112D)

COc1cc2nc(N3CCN(C(=O)c4ccco4)C4CCCCC43)nc(N)c2cc1OC (stereo unspecified)
inactive: Potency (C33A) | Potency (CASKI) | Potency (Es-2) | Potency (HeLa) | Potency (Hek293T) | Potency (JEG-3) | Potency (OV90) | Potency (Tov112D)

O=C(NO)c1ccc(CC(=O)N(CCO)c2ccccc2)cc1
inactive: Potency (C33A) | Potency (CASKI) | Potency (Es-2) | Potency (HeLa) | Potency (Hek293T) | Potency (OV90) | Potency (Tov-21-G) | Potency (Tov112D)

COc1cc(N2CCOCC2)ccc1NC(=O)c1csc(-c2cccnc2)n1
inactive: Potency (C33A) | Potency (CASKI) | Potency (Es-2) | Potency (HeLa) | Potency (Hek293T) | Potency (JEG-3) | Potency (Tov112D)

COc1ccc2cc3c(NC(=O)c4ccco4)nn(C)c3nc2c1
inactive: Potency (C33A) | Potency (CASKI) | Potency (Es-2) | Potency (HeLa) | Potency (Hek293T) | Potency (JEG-3) | Potency (PA-1) | Potency (Tov-21-G) | Potency (Tov112D)

COc1ccc(C(=O)O[C@H]2C=COC=C3C=C4C(=O)N(C)C(=S)C(=O)N4[C@@H]32)cc1Oc1cc(C=O)ccc1O
inactive: Potency (C33A) | Potency (CASKI) | Potency (Es-2) | Potency (HeLa) | Potency (Hek293T) | Potency (JEG-3) | Potency (OV90) | Potency (SKOV3) | Potency (Tov112D)

C[C@@H](N[C@H]1CCCC[C@@H]1NC(=O)c1ccc(Cl)cc1)c1cccc2ccccc12
active: Potency (SKOV3) 31.6 µM
inactive: Potency (C33A) | Potency (CASKI) | Potency (Es-2) | Potency (HeLa) | Potency (Hek293T) | Potency (OV90) | Potency (PA-1) | Potency (Tov-21-G)

C=C1C(=O)O[C@@H]2[C@H]1CC[C@H](C)[C@]1(CCC(=O)O1)C2(C)O (stereo partly specified)
inactive: Potency (C33A) | Potency (CASKI) | Potency (Es-2) | Potency (HeLa) | Potency (JEG-3) | Potency (OV90) | Potency (PA-1) | Potency (SKOV3) | Potency (Tov112D)

CN(CC1COCCO1)S(=O)(=O)Nc1ccc2ccc3ncc(-c4cnn(C)c4)cc3c(=O)c2c1 (stereo unspecified)
active: Potency (HeLa) 14.1 µM | Potency (SKOV3) 15.8 µM
inactive: Potency (C33A) | Potency (CASKI) | Potency (Es-2) | Potency (Hek293T) | Potency (JEG-3) | Potency (OV90)

O=C(NC1(c2ccccc2)CC1)c1c(CN2CCC(N3CCCCC3)CC2)c(-c2cccc(C(F)(F)F)c2)nc2cc(Br)ccc12
active: Potency (OV90) 17.8 µM
inactive: Potency (C33A) | Potency (CASKI) | Potency (Es-2) | Potency (HeLa) | Potency (JEG-3) | Potency (SKOV3) | Potency (Tov-21-G) | Potency (Tov112D)

N#Cc1cc(-c2ccnc(Nc3ccc(N4CCOCC4)cc3)n2)ccc1OC1CCOCC1
inactive: Potency (C33A) | Potency (CASKI) | Potency (Es-2) | Potency (HeLa) | Potency (Hek293T) | Potency (JEG-3) | Potency (OV90) | Potency (Tov-21-G) | Potency (Tov112D)
